hcDAF12 agonist = activates DAF-12 receptor from parasite H. contortus | HEK293 hcDAF-12 lit1-tk-luc reporter, luminescence; 0% DMSO, 100% Δ7-dafachronic acid | activation, % at 6.8 µM | 370,000 tested, 1.4% active;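 active means activation above the mean of all tested compounds plus 3 SD, cut at about 5.5% in these data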;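 further: 100% = response to 3 µM Δ7-dafachronic acid high control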
DAX1 inh-1 = blocks DAX1 repression of SF-1 activated StAR promoter; HEK293T StAR-luciferase reporter, SF-1/DAX-1 repression relief; inhibition, % at 6.8 µM; 370,000 tested, 1.1% active;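 active means inhibition above the mean over all tested compounds plus 3 SD, cut at about 3.6% in these data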;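 further: 0% = DAX-1 cells with DMSO and 100% = cells lacking DAX-1 with DMSO; higher inhibition means more luminescence from relief of DAX-1 repression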
hgDAF12 agonist = agonists of H. glycines DAF-12 nuclear receptor; HEK293 GAL4-hgDAF12 UAS-luciferase reporter, agonist luminescence; normalized to butyrate control; activation, % at 6.8 µM; 370,000 tested, 1.8% active; AID 687014;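 active means activation above a cutoff set at the mean of all screened compounds plus 3 SD, cut at about 10% in these data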;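 further: 0% = DMSO wells and 100% = sodium butyrate wells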
ssDAF-12 act = activators of S. stercoralis DAF-12 nuclear receptor; activation, % at 6.8 µM; AID 652126; HEK293 ssDAF-12/GRIP1 lit1-tk-luc reporter, luminescence; % of 3 µM dafachronic acid response; 370,000 tested, 1% active;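 active means activation above the mean over all tested compounds plus 3 SD, cut at about 0.9% in these data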;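 further: 0% = DMSO-only wells and 100% = 3 µM delta7-dafachronic acid wells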
DAX1 inh-2 = inhibitors of human orphan nuclear receptor DAX1 (NR0B1); P51843; HEK293 Gal4-DAX1 luciferase reporter, luminescence; inhibition, % at 6.75 µM; 340,000 tested, 0.99% active; AID 504766;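 active means inhibition above the mean over all tested compounds plus 3 SD, cut at about 4.2% in these data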;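 further: 0% = DAX1-transfected cells with DMSO and 100% = empty-vector control cells with DMSO; inhibition shows as a rise in luminescence from relieved DAX1 repression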
Target sequence (P51843 207-470 limits assumed): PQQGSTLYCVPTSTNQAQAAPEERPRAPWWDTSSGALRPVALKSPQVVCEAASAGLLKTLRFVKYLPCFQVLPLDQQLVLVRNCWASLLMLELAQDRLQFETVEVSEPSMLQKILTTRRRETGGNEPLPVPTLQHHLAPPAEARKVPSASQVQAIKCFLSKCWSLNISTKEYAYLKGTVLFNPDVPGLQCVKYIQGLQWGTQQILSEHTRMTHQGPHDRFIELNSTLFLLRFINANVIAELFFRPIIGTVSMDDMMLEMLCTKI
DAX1 conf = NR0B1 (human) inhibition, confirmation; AID 652134; inhibition, % at 6.8 µM; shares compounds with DAX1 inh-1; HEK293T StAR-promoter luciferase reporter, SF-1/DAX-1 repression; 2,400 tested, 87% active;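 active means inhibition above the average of every tested compound plus 3 SD, cut at about 3.8% in these data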;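 further: 0% = DAX-1 cells with DMSO and 100% = no DAX-1 control cells with DMSO; active compounds raise luminescence by relieving repression of the StAR reporter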
SF1 AF2mut Luc = nonselective inhibitor or artifact in SF-1 mutant DAX1 counter-screen; HEK293 StAR-luciferase, SF-1 AF2 mutant, luminescence; 2,400 tested, 78% active; inhibition, % at 6.8 µM; AID 652136; shares compounds with DAX1 inh-1;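 active means inhibition above the mean of all tested compounds plus 3 SD, cut at about 3% in these data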;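 further: 0% = DAX-1 transfected cells with DMSO and 100% = cells without DAX-1 with DMSO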
An asterisk follows results filed as active; nt = no result given. In the library only some 4.1% were active in any assay of this set; here they are far more common.

SMILES	hcDAF12 agonist	DAX1 inh-1	hgDAF12 agonist	ssDAF-12 act	DAX1 inh-2	DAX1 conf	SF1 AF2mut Luc
Cc1ccc(NC(=O)CN2CCN(c3nc(-c4ccccc4)cs3)CC2)cc1C	-3	0	4	-1	nt	nt	nt
COc1ccccc1Nc1nnc(SCC2CCCCO2)s1 (centres undefined)	6.0*	5.7*	11*	0	-1	4.5*	1
Cc1cccc(NC(=O)n2ccc3ccc(-c4ccc5cc[nH]c5c4)cc32)c1	-2	-1	-4	-2	nt	nt	nt
O=C(NCCc1ccc(F)cc1)c1ccc([N+](=O)[O-])cc1	2	6.7*	9	-1	2	7.3*	3.9*
Cc1nc2nc(-c3ccc(Cl)cc3)cn2nc1C	5	6.2*	10	0	0	9.4*	2.9*
Cc1cccc(CN2CCCC(C(=O)Nc3ccc(-c4cscn4)cc3)C2)c1 (centres undefined)	-3	4.6*	2	-1	0	3	-1
COC1=C[C@H](C(=O)NCc2ccc(Cl)cc2)C(C)C(c2ccccc2)CC1=O (some centres undefined)	-1	-1	5	-1	nt	nt	nt
O=S(=O)(c1ccc(F)cc1)N1CCCc2nc(-c3ccc(F)cc3)ccc21	1	1	0	-1	nt	nt	nt
CCN=C1NC(c2ccc(F)cc2)C(C(=O)OC)=C(C)N1Cc1ccccc1C(F)(F)F (centres undefined)	-2	3	10	-1	nt	nt	nt
COc1ccc(C(=O)NCCC2=CCCCC2)cc1	5.6*	5.5*	10	1.2*	-3	10*	2
Clc1cccc(CSc2ncnc3sc4c(c23)CCCC4)c1	0	-1	1	-1	nt	nt	nt
Cc1ccc(-c2cc(C(=O)NN=C/C=C/c3ccco3)[nH]n2)cc1C	0	1	6	-1	nt	nt	nt
O=C(O)c1cc(N/N=C/C=C/c2ccccc2)ccc1Cl	5	8.6*	10	0	1	12*	6.2*
O=S(=O)(c1ccccc1)n1c(CN2CCOCC2)nc2ccccc21	1	-1	-3	-1	nt	nt	nt
COCCCNc1ccn2nc(-c3ccccc3)cc2n1	6.3*	6.5*	10	1.0*	nt	15*	5.0*
CC(C)C[C@@H](CN1CCCC1CN1C(=S)NC[C@@H]1Cc1ccc(O)cc1)N1C[C@H](Cc2ccc(O)cc2)N(CC2CCCCCC2)C1=S (some centres undefined)	0	6.3*	3	-2	-1	1	1
CCC1(c2ccc(Cl)cc2)NC(=S)N(c2ccc(C)c(C)c2)N1 (centres undefined)	0	0	4	-2	-1	nt	nt
COc1ccc(CCN2CC(=O)N3CCc4ccc(N5CCOCC5)cc4C3CC2=O)cc1OC (centres undefined)	-1	1	-1	-1	nt	nt	nt
Cc1ccc(C2=NNC(c3cccc(F)c3)S2)cc1 (centres undefined)	14*	9.5*	17*	1.6*	-2	11*	5.2*
CCOC(=O)c1sc(=NC(=O)c2ccc(F)cc2)n(C)c1C	6.0*	6.8*	7	0	1	15*	7.4*
C[C@@H]1COc2cc(Br)ccc2S(=O)(=O)N1Cc1cn(Cc2ccc(C(F)(F)F)cc2)nn1	0	1	0	-1	nt	nt	nt
O=C(NC(=S)NN1CCOCC1)c1cc(Br)ccc1Cl	1	5.2*	0	-1	0	0	0
CC1=C(C(=O)OCCc2ccccc2)C(c2ccsc2)NC(=O)N1C (centres undefined)	-4	-1	1	-2	4.5*	nt	nt
O=C(/C=C/c1ccc2c(c1)OCO2)Nc1cccnc1	3	11*	11*	-1	4	14*	4.5*
COc1ccc(-n2c(SCC(=O)Nc3ccc4c(c3)OCO4)nc3sc4c(c3c2=O)CCCC4)cc1	-1	0	0	-1	nt	nt	nt
SMILES	hcDAF12 agonist	DAX1 inh-1	hgDAF12 agonist	ssDAF-12 act	DAX1 inh-2	DAX1 conf	SF1 AF2mut Luc
O=C(NOCc1ccccc1)c1ccc(Cl)cc1	2	8.6*	6	1	0	11*	6.2*
CCNC(=O)N(C)[C@H]1C[C@H]2c3[nH]c4cccc(-c5cccc(F)c5)c4c3CCN2C(=O)[C@H]1[C@H](C)O	-5	-2	6	-2	nt	nt	nt
Cc1ccnc2nc(C(=O)Nc3ccc4c(c3)OCO4)nn12	3	4.6*	9	0	1	8.9*	5.2*
O=C(/C=C/c1ccco1)Nc1ccc2c(c1)OCO2	2	6.1*	12*	0	2	11*	6.0*
CC(=O)c1ccc(N=C2C(=O)Nc3ccccc32)cc1	-1	0	5	-1	-2	nt	nt
COc1ccc(-n2c(SCC(=O)Nc3ccc(S(=O)(=O)Nc4nccs4)cc3)nnc2-c2cccs2)cc1	-2	0	-2	-1	nt	nt	nt
O=C(NCCc1ccccc1F)c1cc2ccccn2n1	4	5.0*	13*	1	nt	16*	5.2*
COc1ccc(OCCOC(=O)Nc2ccccc2)cc1	1	-1	2	-1	0	nt	nt
COc1cc([C@@H]2c3cc4c(cc3[C@H](O)[C@H]3COC(=O)[C@H]23)OCO4)cc(OC)c1OC	0	12*	-4	0	0	15*	-5
O=C(CN1CCN(c2ccccc2)CC1)Nc1ccccc1C(=O)NCCc1ccccc1	5.8*	4.7*	7	1	3	6.7*	4.8*
CCOc1ccc(-c2cc(C(=O)Nc3ccc(F)cc3)[nH]n2)c(C)c1	3	7.4*	12*	0	nt	10*	6.7*
Cc1ccc(C(=O)Nc2ncccc2O)o1	1	6.0*	9	0	3	5.4*	1
OC(CCN1CCCCC1)(c1ccccc1)C1CC2C=CC1C2 (centres undefined)	-1	1	1	-1	nt	nt	nt
Cc1cccc(C)c1-n1nnnc1C1(C)Cn2nccc2C(=O)N1Cc1ccc(F)cc1 (centres undefined)	-1	1	0	0	nt	nt	nt
NC(=O)C1CCCN(C(=O)c2ccc(-c3cccc(Cl)c3Cl)o2)C1 (centres undefined)	3	5.6*	10	0	0	9.2*	4.8*
N#Cc1ccc(OC[C@@H](O)CN2CCC(C(O)(c3ccccc3)c3ccccc3)CC2)cc1	0	-1	-4	-2	nt	nt	nt
CCNC(=S)NNC(=O)CSc1nnc(SCc2cccc3ccccc23)s1	2	0	4	-2	nt	nt	nt
COc1ccc(C=NNC(=O)c2ccncc2)cc1	0	1	3	-1	nt	nt	nt
COC(=O)[C@]12C[C@H](CC(=O)N3CCC(c4ccccc4)CC3)C(=O)N(Cc3cccc4ccccc34)C1=C[C@H](C(C)(C)C)O[C@@H]2C	-2	-1	3	-2	nt	nt	nt
